PubChem BioAssay (NCATS)
Results filed as inconclusive are left out. Activity calls are given as the source filed them. The call rests on the fitted dose curve; in most records, active means well fitted inhibition curve with a large enough effect; inconclusive means small, poorly fitted or top-dose-only effect; inactive means flat fitted curve, though single readings scatter.

Experiments:
Assay in all cases: qHTS profiling for inhibitors of Plasmodium falciparum proliferation (AID 504749); further: nearly all actives have a fitted effect of over 60% in size
Conditions in all cases: P. falciparum in erythrocytes, SYBR Green DNA, 72 h; series mostly up to 28.7 µM
CP291 = test system: CP291
Procedure, shortened: (§1)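 P. falciparum-infected erythrocytes (0.3% parasitemia, 2.5% hematocrit) incubated with compound 72 h at 37 C, 5% CO2. Parasite DNA detected by SYBR Green after lysis, overnight at room temperature; normalised to 0.29 uM artemisinin and DMSO.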

CP297 = test system: CP297
Procedure, shortened: as §1

CP305 = test system: CP305
Procedure, shortened: as §1

CP315 = test system: CP315
Procedure, shortened: as §1

CP325 = test system: CP325
Procedure, shortened: as §1

CP329 = test system: CP329
Procedure, shortened: as §1

CP335 = test system: CP335
Procedure, shortened: as §1

DFO2036 = test system: DFO2036
Procedure, shortened: as §1

DIV17 = test system: DIV17
Procedure, shortened: as §1

DIV30 = test system: DIV30
Procedure, shortened: as §1

Dd2 = test system: Dd2
Procedure, shortened: as §1

ECU = test system: ECU
Procedure, shortened: as §1

FAB9 = test system: FAB9
Procedure, shortened: as §1

GB4 = test system: GB4
Procedure, shortened: as §1

HB3 = test system: HB3
Procedure, shortened: as §1

ICS = test system: ICS
Procedure, shortened: as §1

JCK = test system: JCK
Procedure, shortened: as §1

N140 = test system: N140
Procedure, shortened: as §1

P93_24 = test system: P93_24
Procedure, shortened: as §1

DIV14 = test system: DIV14
Procedure, shortened: as §1

Measured: Potency
Potency means the concentration at half of the fitted maximal effect.

NC(=O)c1cccnc1
not listed: DIV14
inactive: all other assays above

COc1cc(NS(=O)(=O)c2ccc(N)cc2)nc(OC)n1
not listed: ICS
inactive: all other assays above

CN(Cc1cc(Br)cc(Br)c1N)C1CCCCC1
not listed: CP335 | Dd2 | GB4 | HB3 | ICS | P93_24 | DIV14
inactive: all other assays above

CN1CCCC(n2nc(Cc3ccc(Cl)cc3)c3ccccc3c2=O)CC1 (centres undefined)
active: DIV14 7.57 µM | DIV17 7.57 µM | Dd2 11.2 µM | ICS 8.91 µM
inactive: CP305 | CP315 | CP325 | CP329 | DFO2036 | DIV30 | FAB9 | HB3

Cc1oc(=O)oc1CN1CCN(c2cc3c(cc2F)c(=O)c(C(=O)O)c2n3C(C)S2)CC1 (centres undefined)
active: CP335 6.01 µM | DFO2036 7.94 µM | DIV14 15.1 µM | DIV17 16.9 µM | Dd2 7.08 µM | ECU 10 µM | GB4 7.57 µM | HB3 8.91 µM | ICS 7.08 µM | P93_24 5.01 µM
inactive: CP315

Oc1c(Cl)cc(Cl)c2cccnc12
active: CP329 10.7 µM | DFO2036 10 µM | GB4 12 µM | ICS 7.94 µM | N140 12.6 µM
inactive: CP315 | Dd2 | FAB9 | HB3 | JCK

N[C@@H](Cc1ccc(O)c(O)c1)C(=O)O
inactive: CP291 | CP297 | CP305 | CP315 | CP325 | CP329 | DIV14 | DIV17 | DIV30 | GB4

CCn1cc(C(=O)O)c(=O)c2cc(F)c(N3CCN(C)CC3)cc21
active: Dd2 12.6 µM
not listed: CP291 | CP305 | CP335 | DFO2036 | ECU | ICS | P93_24
inactive: all other assays above

CCOc1cc(N)c(Cl)cc1C(=O)NCC1CN(Cc2ccc(F)cc2)CCO1 (centres undefined)
active: CP291 12 µM | CP305 10.7 µM | CP329 13.5 µM | CP335 6.75 µM | ECU 10 µM | GB4 12 µM | HB3 8.91 µM | ICS 3.98 µM | P93_24 6.31 µM

O=C(O)c1cn(C2CC2)c2cc(N3CCNCC3)c(F)cc2c1=O
inactive: DIV17 | ECU | FAB9 | JCK
active: Dd2 3.16 µM | ICS 3.16 µM

CCn1cc(C(=O)O)c(=O)c2cc(F)c(N3CCNCC3)nc21
not listed: CP291 | DFO2036 | Dd2 | ICS | P93_24
inactive: all other assays above

CCOC(=O)c1ccc(C#Cc2ccc3c(c2)C(C)(C)CCS3)nc1
not listed: CP291 | CP305 | CP335 | ICS | DIV14
inactive: all other assays above

COc1nc(N)nc2c1ncn2[C@@H]1O[C@H](CO)[C@@H](O)[C@@H]1O
not listed: CP291 | CP297
inactive: all other assays above

COc1cc2c(Nc3ccc(Br)cc3F)ncnc2cc1OCC1CCN(C)CC1
inactive: CP315
active: CP291 3.79 µM | CP305 2.39 µM | CP325 10.7 µM | CP335 4.26 µM | DFO2036 0.794 µM | DIV14 1.51 µM | DIV17 2.39 µM | Dd2 8.91 µM | ECU 3.16 µM | FAB9 10 µM | GB4 1.51 µM | HB3 5.01 µM | ICS 3.98 µM | N140 2.51 µM | P93_24 2 µM

CC(C)(Sc1cc(C(C)(C)C)c(O)c(C(C)(C)C)c1)Sc1cc(C(C)(C)C)c(O)c(C(C)(C)C)c1
active: CP335 3.61 µM | ICS 3.16 µM
not listed: CP315 | HB3
inactive: all other assays above

CC(N)C12CC3CC(CC(C3)C1)C2 (centres undefined)
active: CP297 7.57 µM | GB4 6.75 µM
inactive: CP315 | DFO2036 | Dd2 | ECU | FAB9 | HB3 | ICS

Cc1noc(NS(=O)(=O)c2ccc(N)cc2)c1C
not listed: CP315
inactive: all other assays above

COc1cc([C@@H]2c3cc4c(cc3[C@H](O)[C@H]3COC(=O)[C@H]23)OCO4)cc(OC)c1OC
active: CP297 15.1 µM | CP305 6.75 µM | CP325 13.5 µM | CP335 3.38 µM | DFO2036 2.82 µM | DIV14 2.13 µM | DIV17 1.69 µM | DIV30 6.75 µM | Dd2 2.24 µM | ECU 3.55 µM | FAB9 6.31 µM | GB4 3.38 µM | HB3 1.78 µM | ICS 0.891 µM | N140 2.82 µM | P93_24 2.24 µM

O=c1oc2c(O)c(O)cc3c(=O)oc4c(O)c(O)cc1c4c23
active: CP297 1.51 µM | CP335 0.849 µM | Dd2 2 µM | GB4 0.849 µM | HB3 2 µM | ICS 0.891 µM
inactive: CP325 | CP329 | JCK

NC(=O)N1c2ccccc2CC(=O)c2ccccc21
not listed: CP291 | CP329
inactive: all other assays above

CCCc1cc(C(N)=S)ccn1
not listed: CP297
inactive: all other assays above

C[C@@H](NCCCc1cccc(C(F)(F)F)c1)c1cccc2ccccc12
inactive: FAB9
active: CP291 10.7 µM | CP297 13.5 µM | CP305 13.5 µM | CP325 15.1 µM | DFO2036 11.2 µM | DIV14 6.01 µM | DIV17 5.36 µM | DIV30 7.57 µM | Dd2 5.01 µM | ECU 3.16 µM | GB4 12 µM | HB3 12.6 µM | ICS 1.78 µM | N140 2.82 µM | P93_24 6.31 µM

CC(C)(C)C(=O)OCOP(=O)(COCCn1cnc2c(N)ncnc21)OCOC(=O)C(C)(C)C
inactive: CP291 | CP305 | CP315 | CP325 | CP329 | DIV30 | ECU | FAB9 | JCK

CNCC[C@H](Oc1cccc2ccccc12)c1cccs1
inactive: CP291 | CP305 | CP315 | CP325 | CP329 | FAB9
active: DIV17 3.01 µM | DIV30 10.7 µM | Dd2 6.31 µM | ECU 11.2 µM | GB4 12 µM | ICS 3.16 µM | N140 8.91 µM | P93_24 3.16 µM

COc1cccc(N(C)C(=S)Oc2ccc3c(c2)CCCC3)n1
not listed: CP291 | CP297 | CP335 | DIV30 | ICS | DIV14
inactive: all other assays above

CCn1cc(C(=O)O)c(=O)c2cc(F)c(N3CCNCC3)cc21
inactive: CP315 | CP329 | DIV14 | DIV17 | DIV30 | ECU | FAB9 | HB3 | JCK

C1CCC(C(CC2CCCCN2)C2CCCCC2)CC1 (centres undefined)
active: CP291 12 µM | CP297 13.5 µM | CP335 9.53 µM | DFO2036 11.2 µM | DIV14 3.79 µM | DIV17 3.38 µM | Dd2 12.6 µM | ECU 5.01 µM | GB4 9.53 µM | HB3 11.2 µM | ICS 1.12 µM | JCK 12.6 µM | N140 10 µM | P93_24 12.6 µM

CNC(=O)c1cc(Oc2ccc(NC(=O)Nc3ccc(Cl)c(C(F)(F)F)c3)cc2)ccn1
inactive: FAB9
active: CP297 9.53 µM | DIV14 2.69 µM | DIV17 3.01 µM | DIV30 1.07 µM | ECU 8.91 µM | GB4 13.5 µM | HB3 11.2 µM | ICS 1.12 µM | N140 5.01 µM | P93_24 10 µM

COc1c(N2CCNC(C)C2)c(F)cc2c(=O)c(C(=O)O)cn(C3CC3)c12 (centres undefined)
not listed: CP291 | CP297 | Dd2
inactive: all other assays above

CCCCOc1ccc(CC(=O)NO)cc1
active: CP291 3.22 µM | CP305 4.55 µM | CP329 3.22 µM | CP335 1.61 µM | DFO2036 2.82 µM | DIV14 1.44 µM | DIV17 2.87 µM | DIV30 2.56 µM | Dd2 3.55 µM | GB4 3.22 µM | HB3 3.98 µM | ICS 3.16 µM | N140 3.98 µM | P93_24 1.58 µM

CCCc1nc(C)c2c(=O)[nH]c(-c3cc(S(=O)(=O)N4CCN(CC)CC4)ccc3OCC)nn12
active: DIV14 5.36 µM | DIV17 10.7 µM | ICS 4.47 µM | P93_24 8.91 µM
not listed: CP297 | DIV30 | ECU | HB3 | N140
inactive: all other assays above

COC(=O)Nc1nc2ccc(C(=O)c3ccccc3)cc2[nH]1
not listed: CP291 | CP305 | CP325 | DIV17 | GB4 | DIV14
inactive: all other assays above

CCCCCCNC(=O)n1cc(F)c(=O)[nH]c1=O
active: CP291 12 µM | CP335 5.36 µM | DIV14 5.36 µM | DIV17 8.49 µM | DIV30 13.5 µM | GB4 8.49 µM | HB3 8.91 µM | ICS 4.47 µM
